Assay results from PubChem BioAssay AID868 (SRMLSC, 2007).
Screen size: about 190,000 compounds; about 3,500 (1.8%) were called active. The full list was thinned out, with actives kept by preference. Values without a mark were called inactive.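 Rule for the calls: active = inhibition above a set limit, 3 SD over mean compound inhibition (cut at about 8.4% in these data); inactive = the rest.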

Assay: RAM signaling blockers in budding yeast – dse1pr::URA3 reporter, 5-FOA selection, primary screen (AID 868);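 note: 0% = DMSO-only wells with no growth and 100% = 10 µM 1-NA-PP1 full growth; inhibition rescues growth on 5-FOA so higher OD means more RAM inhibition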
Conditions: S. cerevisiae dse1pr::URA3 reporter, 5-FOA growth OD615, 2 d; at 50 µM; hits give high values; analog-sensitive cbk1-as2 kinase mutant strain

Row | SMILES | inhibition
1 | COc1ccc(CCNc2nc(-c3cccc(NC(C)=O)c3)cs2)cc1OC | -0.26%
2 | COc1ccc(-c2ccc(CCC(=O)O)n2NC(=O)c2ccc(C(C)(C)C)cc2)cc1 | 5.38%
3 | Cc1ccc(SCC(=O)c2sc(-c3ccccc3)nc2C)cc1 | 2.13%
4 | CSc1c(SCc2ccccc2)cnn(Cc2ccccc2)c1=O | 1.14%
5 | O=C(CCC1CCCN(Cc2ccc(O)c(Cl)c2)C1)NCc1ccccc1F (stereo not drawn) | 1.23%
6 | Cc1ccc(SCC(=O)Nc2ccc3c(c2)OCCO3)cc1 | 0.6%
7 | CCS(=O)(=O)Nc1ccc(C2=NN(C(C)=O)C(c3cccs3)C2)cc1 (stereo not drawn) | -0.12%
8 | CCc1nnc(NS(=O)(=O)c2ccc(NC(=S)NC(=O)c3cccs3)cc2)s1 | 4.73%
9 | CN(C)c1ccc(C(=S)N2CCN(C(=S)Nc3ccc(Cl)cc3)CC2)cc1 | 4%
10 | COc1ccc(OCC(=O)Nc2ccc(N3CCC(C)CC3)cc2)cc1 | -0.73%
11 | CCNC(=O)CC1C(=O)N(c2ccc(F)cc2)C(=O)N1Cc1cccs1 (stereo not drawn) | 0.28%
12 | Cc1cccc(OCCNC(=O)CSc2ccc(C(F)(F)F)cc2[N+](=O)[O-])c1 | 3.14%
13 | CCOc1ccc(C(=O)Nc2cccc(-c3ccc4nncn4n3)c2)cc1 | 3.23%
14 | COc1ccccc1Cn1c(=S)[nH]c2cc(C(=O)N3CCN(C)CC3)ccc2c1=O | 2.83%
15 | COc1cccc(CC2(CO)CCCN(CC3=Cc4cc(OC)ccc4OC3)C2)c1 (stereo not drawn) | 0.13%
16 | CCOC(=O)CSc1nnc(-c2cccc(Br)c2)o1 | -0.68%
17 | COc1ccc2c(CC(=O)OCC(=O)Nc3ccccc3[N+](=O)[O-])coc2c1 | 10% (active)
18 | CC1CCCN(CC(O)COCc2ccccc2)C1 (stereo not drawn) | 3.48%
19 | Nc1ncnc(Nc2cccc(Cl)c2Cl)n1 | 0.27%
20 | CCc1nnc(NC(=O)CCC(=O)NCc2ccccc2OC)s1 | 1.08%
21 | O=C1/C(=C/c2cccs2)CCc2ccccc21 | -0.39%
22 | COC(=O)CCSc1nccn1Cc1ccccc1 | 3.09%
23 | COc1c(C)cc(C(=O)C2CCCN(S(=O)(=O)c3c(C)noc3C)C2)cc1C (stereo not drawn) | 5.32%
24 | COc1cc(/C=C2/C(=O)ON=C2C)ccc1OCc1cccc(F)c1 | 1.59%
25 | CCCCC(=O)Nc1cc(C)c2c(=O)oc3ccccc3c2n1 | 7.85%

Row | SMILES | inhibition
26 | COc1ccc(C)cc1NC(=O)C(Sc1ccccc1)c1ccccc1 (stereo not drawn) | 12% (active)
27 | O=C(NC(=S)Nc1ccc(S(=O)(=O)N2CCOCC2)cc1)c1ccccc1[N+](=O)[O-] | 3.57%
28 | COc1ccc(/C=C2/C(=O)OCc3cc(OC)c(OC)cc32)c(OC)c1 | 7.31%
29 | N#C/C(=C1\CCCN1)c1nc(-c2ccccc2)cs1 | 3.76%
30 | Cc1ccc(OC(=O)c2ccccc2C(=O)OCC(F)(F)C(F)F)cc1 | 8.9% (active)
31 | COc1ccc(CCN=C2SCC(=O)N2Cc2ccccc2)cc1OC | 0.24%
32 | O=C(COC(=O)CCCNC(=O)c1ccc(Cl)cc1)Nc1cc(Cl)ccc1Cl | 14.2% (active)
33 | O=C(NCc1cccs1)C(=O)NCC1OCCCN1S(=O)(=O)c1ccc(F)cc1 (stereo not drawn) | 3.25%
34 | CCCCS(=O)c1snnc1C (stereo not drawn) | -0.12%
35 | COC(=O)Cc1ccc(N(Cc2ccccc2F)S(=O)(=O)c2ccc(Br)cc2)cc1 | 6.05%
36 | CCN(CC)S(=O)(=O)c1ccc2[nH]cc(C(=O)NCCc3ccccc3)c(=O)c2c1 | 6.86%
37 | NC1=NC2(CCCCC2)N(c2ccc(F)cc2F)C(N)=N1 | 0.5%
38 | CCCSc1nc2c(c(=O)n(C)c(=O)n2C)n1Cc1ccc(C)cc1 | 8.43% (active)
39 | CC(C)=C1C2CCC1C1C(=O)N(NC(=O)c3ccco3)C(=O)C21 (stereo not drawn) | -1.09%
40 | O=C(N/N=C\c1ccc(-c2ccc(Cl)c(Cl)c2)o1)C(=O)N1CCCC1 | 8.47% (active)
41 | Cc1ccc(N=Nc2c(C)[nH]n(-c3ccccc3)c2=O)cc1 | 13.2% (active)
42 | C#CCOCCOCCOCCNc1nc(N2CCN(C(=O)[C@H](C(C)C)n3cc(CCO)nn3)CC2)nc(N2CCN(C(=O)[C@H](C(C)C)n3cc(CCO)nn3)CC2)n1 | 1.36%
43 | COc1ccc(/C=C2\SC(=N)N(c3ccc(F)cc3)C2=O)cc1 | 2.04%
44 | Cn1nnnc1-c1cc(Cl)cc(Cl)c1 | -0.86%
45 | CNC(=O)c1[nH]cnc1C(=O)N[C@@H](CC(C)C)C(=O)OC(C)(C)C | 0.13%
46 | CNS(=O)(=O)c1ccc(NC(=O)C2CC(=O)N(c3ccc(Cl)cc3)C2)cc1 (stereo not drawn) | 4.28%
47 | CC(C)Nc1nnc(SCC(=O)c2c[nH]c3ccccc23)s1 | 0.26%
48 | CC(=O)Nc1ccc(Sc2ccccc2C(=O)N2CCCC2)cn1 | 1.82%
49 | Cc1cc(C)c(NC(=S)N2CCCC2C(=O)O)c(C)c1 (stereo not drawn) | -0.25%
50 | CCOCC(=O)Nc1sc2c(c1C(=O)OCC)CCCC2 | 2.1%

Row | SMILES | inhibition
51 | COc1ccc(/C=C/C(=O)c2ccc(OC)cc2O)cc1 | 8.82% (active)
52 | Cc1cc(/C=C2/SC(=O)N(CC(=O)OC(C)C)C2=O)c(C)n1C | 4.99%
53 | COc1cccc(-c2nc3cc(C)ccc3o2)c1 | 2.42%
54 | O=C(Cc1cccs1)N/N=C/c1ccc(OCc2ccccc2)cc1 | 10.5% (active)
55 | O=C(CN1C(=O)CC(c2ccccc2)=Nc2ccccc21)NC1CCCCC1 | 0.45%
56 | CC(=O)c1cc(-c2ccccc2)n(CCC(=O)NC2CCCCCC2)c1C | 8.76% (active)
57 | Cc1ccc(C(=O)/C=C/Nc2ccc(S(=O)(=O)Nc3onc(C)c3C)cc2)cc1 | 11% (active)
58 | COc1ccc(C2CC(c3cccs3)=NN2C(=O)COC(=O)c2cc3ccccc3cc2O)cc1OC (stereo not drawn) | 4.23%
59 | COC(=O)Nc1sc2nc(C)cc(C)c2c1-n1cccc1 | 0.22%
60 | O=C(CCCNS(=O)(=O)c1cccc2nsnc12)NCCN1CCN(c2ccccc2F)CC1 | -1.28%
61 | O=C(OCC(=O)c1cccs1)C1=COCCO1 | 0.33%
62 | CC(C)(C)N(Cc1ccccc1)C(=O)COC(=O)CCc1c[nH]c2ccccc12 | 10.3% (active)
63 | CCOC(=O)Cc1csc(SCC(=O)NC(C)C23CC4CC(CC(C4)C2)C3)n1 (stereo not drawn) | 0.91%
64 | CCNC(=S)N(CCc1c(C)[nH]c2ccc(C)cc12)Cc1ccco1 | 9.53% (active)
65 | Cc1ccccc1OC/C(O)=C(\C#N)c1nc2ccccc2[nH]1 | 10.3% (active)
66 | COc1cc(C(=S)N2CCOCC2)cc(OC)c1OC(=O)c1cc([N+](=O)[O-])c(C)c([N+](=O)[O-])c1 | 3.68%
67 | COc1ccc(C2CC(c3cccs3)=NN2C(=O)CSc2nncs2)cc1OC (stereo not drawn) | -0.13%
68 | Cc1ccc(C2CC(=O)NC(SCC(=O)OCc3ccccc3)=C2C#N)o1 (stereo not drawn) | 0.38%
69 | O=C(COC(=O)c1cnccn1)Nc1cccc2ccccc12 | -0.14%
70 | NC(=O)C[n+]1cccc(C(N)=O)c1 | 1.51%
71 | Cc1ccc(S(=O)(=O)c2c(N)n(C)c3nc4ccccc4nc23)cc1 | 12.3% (active)
72 | Cn1c(-c2ccc(F)cc2)cnc1SCC(=O)NCc1ccco1 | 1.92%
73 | COc1ccc(OCCCn2cccc2/C=C2/C(=N)N3OC(C)=CC3=NC2=O)cc1 | 12.5% (active)
74 | Cc1csc(NC(=O)c2ccc(-c3ccc(Cl)cc3Cl)o2)n1 | 0.54%
75 | N/C(=N/O)c1cccn1Cc1ccccc1[N+](=O)[O-] | 0.13%

Row | SMILES | inhibition
76 | COC(=O)c1ccccc1NC(=O)Cn1nc(C(F)(F)F)c2c1CCC2 | 5.65%
77 | COc1ccc(/C=C2\SC(=S)N(CC(=O)NNC(=O)c3ccncc3)C2=O)cc1 | 4.19%
78 | Cc1cc(=O)[nH]c(N/N=C/c2c(C)nn(-c3ccccc3Cl)c2Cl)n1 | 1.7%
79 | O=C1Cc2ccccc2Sc2ccc(Cl)cc21 | 9.58% (active)
80 | O=C(NC1CC1)c1ccc(-c2ccccc2)cc1 | 1.25%
81 | CCC(C)(C)c1ccc(Oc2ccc(NC(=O)COC(=O)C3=COCCO3)cc2)cc1 | 12.6% (active)
82 | COc1ccc(Cl)cc1NC(=O)CNc1ccccc1F | -1.15%
83 | S=c1ccc2ccccc2[nH]1 | -0.88%
84 | NS(=O)(=O)c1ccc(NC(=S)NC(=O)c2cccnc2)cc1 | 0.14%
85 | O=C1Oc2ccccc2C(=O)/C1=C/c1ccccc1O | 0.25%
86 | NC(N)=Nc1nc2ccc(Br)cc2c(=O)[nH]1 | -0.37%
87 | COc1cc(OC)cc(-c2nc3nc(C)c(CCC(=O)NCc4ccco4)c(C)n3n2)c1 | 5.8%
88 | O=C1OCC2=C1C(c1ccccc1)CC(=O)N2c1cccc(F)c1 (stereo not drawn) | 0.77%
89 | O=C(OCc1nnc(-c2ccccc2)o1)c1ccc2c(c1)C(=O)N(CCc1ccccc1)C2=O | 4.12%
90 | COc1ccc(OC)c(CNC(=O)c2cc(=O)[nH]c3ccc(S(=O)(=O)N4CCCC4)cc23)c1 | 2.57%
91 | O=C(O)CSc1nccc2ccccc12 | 0.52%
92 | CNc1[nH]ncc1[N+](=O)[O-] | 0.14%
93 | COc1ccc(-c2nc(-c3ccccc3)no2)c(OC)c1 | -0.68%
94 | O=C(CSc1ccc([N+](=O)[O-])cn1)Nc1ccc(N2CCOCC2)cc1 | 2.94%
95 | Cc1c(NC(=S)Nc2ccccc2)c(=O)n(-c2ccccc2)n1C | 2.71%
96 | CC(C)(C)c1ccc(/C=C/C(=O)NC2CCS(=O)(=O)C2)cc1 (stereo not drawn) | -1.15%
97 | Cc1ccc(NC(=O)CN(C)CC(=O)Nc2cccc(F)c2)cc1[N+](=O)[O-] | 1.7%
98 | O=[N+]([O-])c1ccc2oc(-c3cccc(O)c3)nc2c1 | 13.2% (active)
